Experimental data published in PubChem BioAssay (NCI).
About 79,000 compounds went through this panel and 15% of them were active in at least one assay; those are over-represented in the sample as a whole. Activity calls are given as the source filed them. Cut-off read from the data, not from the text of the source: active = growth inhibition above about 70%; inactive = the rest.

Assay: NCI Yeast Anticancer Drug Screen. Data for the rad50 strain (AID 155);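 note: 0% = growth of vehicle-only cultures of the same strain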
Conditions: S. cerevisiae rad50 strain growth inhibition; at 5.0 µM (retest, dose inferred, filed as 0.5); hits give high values
Method in brief: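 Readout: growth inhibition relative to vehicle-treated cultures. Compound exposure was carried out in a genetically defined yeast strain deficient in DNA damage repair.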

Q: For `O=C1c2ccccc2C(=O)c2sc(Nc3cc(Cl)ccc3Cl)nc21`, which growth inhibition is on record?
A: 58% (inactive)

Q: With `OCC(c1ccccc1)c1ccccc1` as the compound, how does the growth inhibition read?
A: 24% (inactive)

Q: For `CN(C)c1nc(=NCc2ccco2)ss1`, which growth inhibition is on record?
A: 12% (inactive)

Q: With `C/C=C\C=N\NC(N)=S` as the compound, how does the growth inhibition read?
A: 4% (inactive)

Q: With `O=C(/C=N/O)c1c(-c2ccccc2)[nH]c(-c2ccccc2)c1-c1ccccc1` as the compound, how does the growth inhibition read?
A: 4% (inactive)

Q: With `Cc1c2ccccc2c(CO)c2cc(F)c3ccccc3c12` as the compound, how does the growth inhibition read?
A: 71% (active)

Q: With `O=C(O)Cc1cccc2c(=O)c3cccc([N+](=O)[O-])c3[nH]c12` as the compound, how does the growth inhibition read?
A: 32% (inactive)

Q: For `Cc1ccc(SC2=C(N(C)C)C(=O)c3ccccc3C2=O)cc1`, which growth inhibition is on record?
A: 3% (inactive)

Q: With `O=C1C(Cl)=C(Cl)C(=O)c2cc(Cl)c(Cl)cc21` as the compound, how does the growth inhibition read?
A: 82% (active)

Q: Which growth inhibition does the source give for `CC1=C(C2CO2)C(=O)C(C)=C(C2CO2)C1=O` (stereo not given) here?
A: 68% (inactive)

Q: For `CCc1cc(CC)c(-c2ccco2)c(COC(=O)NC)c1`, which growth inhibition is on record?
A: -1% (inactive)

Q: With `COC(=O)C(=O)N(c1cc(C)ccc1C)c1cc(C)ccc1C` as the compound, how does the growth inhibition read?
A: -1% (inactive)

Q: Which growth inhibition does the source give for `COC1=CC(=O)c2c(O)c3c(c(O)c2C1=O)C=C(C)OC3O` (stereo not given) here?
A: -3% (inactive)

Q: Which growth inhibition does the source give for `O=[N+]([O-])c1ccccc1NCCO` here?
A: 1% (inactive)

Q: For `CCCCCCCCCCCCCCCC[N+](C)(C)CC(=O)O`, which growth inhibition is on record?
A: 6% (inactive)

Q: For `S=C(SSSSC(=S)N1CCCCC1)N1CCCCC1`, which growth inhibition is on record?
A: 45% (inactive)

Q: With `COC(O)C12OC3CO[Si](C(C)C)(C(C)C)O[Si](C(C)C)(C(C)C)OC3C1Oc1nc(=O)ccn12` (stereo not given) as the compound, how does the growth inhibition read?
A: 10% (inactive)

Q: For `O=C(O)c1ccccc1C(c1ccccc1)c1ccccc1`, which growth inhibition is on record?
A: 15% (inactive)

Q: Which growth inhibition does the source give for `OC(OC/C(I)=C(/I)COC(O)C(Cl)(Cl)Cl)C(Cl)(Cl)Cl` (stereo not given) here?
A: 28% (inactive)

Q: Which growth inhibition does the source give for `COC(C)(C)[C@@H]1CCCN1C1=C(C)C(=O)OC1` here?
A: 97% (active)

Q: Which growth inhibition does the source give for `COc1ccc(-c2nc(C)[nH]c(=O)c2Cc2c(O)ccc3ccccc23)cc1` here?
A: 3% (inactive)

Q: For `C1CCC(CCNCCC2CCCCC2)CC1`, which growth inhibition is on record?
A: -1% (inactive)

Q: With `CC1=C(C)C1[N+](=O)[O-]` as the compound, how does the growth inhibition read?
A: 45% (inactive)

Q: With `COc1ccc2c(c1)OC(c1ccccc1O)CC2=O` (stereo not given) as the compound, how does the growth inhibition read?
A: 0% (inactive)

Q: Which growth inhibition does the source give for `CCN(CC)c1ccc(NC(CC(O)c2ccccc2)c2ccccc2)cc1` (stereo not given) here?
A: -14% (inactive)

Q: With `COc1cc(/C=C/C(=O)c2ccc3ccccc3c2)cc(OC)c1OC` as the compound, how does the growth inhibition read?
A: 38% (inactive)

Q: Which growth inhibition does the source give for `C=CC(=C)OC` here?
A: 0% (inactive)

Q: Which growth inhibition does the source give for `O=C1OC(=O)c2ccc([N+](=O)[O-])c3cccc1c23` here?
A: 0% (inactive)

Q: For `CCCOC(=O)CSC#N`, which growth inhibition is on record?
A: 39% (inactive)

Q: With `CCCCN(CCCC)CCCCCCNc1cc(OC)cc2cccnc12` as the compound, how does the growth inhibition read?
A: 4% (inactive)

Q: For `CN1C(Cl)=NS(=O)(=O)c2ccccc21`, which growth inhibition is on record?
A: 18% (inactive)

Q: Which growth inhibition does the source give for `COc1cc(C(=O)CBr)c2ccc(Cl)cc2n1` here?
A: 73% (active)

Q: With `CCCCCCCCCCCCCCCC(=O)N(CCCN(CC)CC)C(C)CCCN(CC)CC` (stereo not given) as the compound, how does the growth inhibition read?
A: 90% (active)

Q: Which growth inhibition does the source give for `CC1(c2ccccc2)OC1C(=O)N(c1ccccc1)c1ccccc1` (stereo not given) here?
A: 14% (inactive)

Q: With `CCCCCCCNC1CCCc2cc(OC)ccc21` (stereo not given) as the compound, how does the growth inhibition read?
A: 40% (inactive)

Q: Which growth inhibition does the source give for `Cc1ccc(S(=O)(=O)NCCSCCSCCNS(=O)(=O)c2ccc(C)cc2)cc1` here?
A: -1% (inactive)

Q: Which growth inhibition does the source give for `COc1ccc(C2C3CCCC(C(c4ccc(OC)cc4)N2C)C32NC(=O)NC2=O)cc1` (stereo not given) here?
A: 63% (inactive)

Q: Which growth inhibition does the source give for `CC(C)OC1=C(Cl)C(=O)c2c(cccc2[N+](=O)[O-])C1=O` here?
A: 32% (inactive)

Q: With `COC(=O)c1nnn(-c2ccc(Cl)cc2Cl)c1C(=O)c1ccc(Cl)c(Cl)c1` as the compound, how does the growth inhibition read?
A: 11% (inactive)

Q: With `O=Cc1cc2c(s1)C(=O)c1sccc1C2=O` as the compound, how does the growth inhibition read?
A: 93% (active)

Same assay, conditions: S. cerevisiae rad50 strain growth inhibition; at 50.0 µM (retest, dose inferred, filed as 5.0); hits give high values

Q: With `O=C1c2ccccc2C(=O)c2sc(Nc3cc(Cl)ccc3Cl)nc21` as the compound, how does the growth inhibition read?
A: 98% (active)

Q: Which growth inhibition does the source give for `OCC(c1ccccc1)c1ccccc1` here?
A: 42% (inactive)

Q: Which growth inhibition does the source give for `CN(C)c1nc(=NCc2ccco2)ss1` here?
A: 51% (inactive)

Q: For `C/C=C\C=N\NC(N)=S`, which growth inhibition is on record?
A: 5% (inactive)

Q: With `O=C(/C=N/O)c1c(-c2ccccc2)[nH]c(-c2ccccc2)c1-c1ccccc1` as the compound, how does the growth inhibition read?
A: 75% (active)

Q: Which growth inhibition does the source give for `Cc1c2ccccc2c(CO)c2cc(F)c3ccccc3c12` here?
A: 98% (active)

Q: With `O=C(O)Cc1cccc2c(=O)c3cccc([N+](=O)[O-])c3[nH]c12` as the compound, how does the growth inhibition read?
A: 87% (active)

Q: For `Cc1ccc(SC2=C(N(C)C)C(=O)c3ccccc3C2=O)cc1`, which growth inhibition is on record?
A: 90% (active)

Q: For `O=C1C(Cl)=C(Cl)C(=O)c2cc(Cl)c(Cl)cc21`, which growth inhibition is on record?
A: 99% (active)

Q: For `CC1=C(C2CO2)C(=O)C(C)=C(C2CO2)C1=O` (stereo not given), which growth inhibition is on record?
A: 100% (active)

Q: With `CCc1cc(CC)c(-c2ccco2)c(COC(=O)NC)c1` as the compound, how does the growth inhibition read?
A: 68% (inactive)

Q: For `COC(=O)C(=O)N(c1cc(C)ccc1C)c1cc(C)ccc1C`, which growth inhibition is on record?
A: 85% (active)

Q: Which growth inhibition does the source give for `COC1=CC(=O)c2c(O)c3c(c(O)c2C1=O)C=C(C)OC3O` (stereo not given) here?
A: 34% (inactive)

Q: Which growth inhibition does the source give for `O=[N+]([O-])c1ccccc1NCCO` here?
A: -2% (inactive)

Q: Which growth inhibition does the source give for `CCCCCCCCCCCCCCCC[N+](C)(C)CC(=O)O` here?
A: 92% (active)

Q: For `S=C(SSSSC(=S)N1CCCCC1)N1CCCCC1`, which growth inhibition is on record?
A: 92% (active)

Q: With `COC(O)C12OC3CO[Si](C(C)C)(C(C)C)O[Si](C(C)C)(C(C)C)OC3C1Oc1nc(=O)ccn12` (stereo not given) as the compound, how does the growth inhibition read?
A: 98% (active)

Q: With `O=C(O)c1ccccc1C(c1ccccc1)c1ccccc1` as the compound, how does the growth inhibition read?
A: 62% (inactive)

Q: For `OC(OC/C(I)=C(/I)COC(O)C(Cl)(Cl)Cl)C(Cl)(Cl)Cl` (stereo not given), which growth inhibition is on record?
A: 96% (active)

Q: For `COC(C)(C)[C@@H]1CCCN1C1=C(C)C(=O)OC1`, which growth inhibition is on record?
A: 99% (active)

Q: For `COc1ccc(-c2nc(C)[nH]c(=O)c2Cc2c(O)ccc3ccccc23)cc1`, which growth inhibition is on record?
A: 50% (inactive)

Q: For `C1CCC(CCNCCC2CCCCC2)CC1`, which growth inhibition is on record?
A: 99% (active)

Q: Which growth inhibition does the source give for `CC1=C(C)C1[N+](=O)[O-]` here?
A: 94% (active)

Q: With `COc1ccc2c(c1)OC(c1ccccc1O)CC2=O` (stereo not given) as the compound, how does the growth inhibition read?
A: -17% (inactive)

Q: For `CCN(CC)c1ccc(NC(CC(O)c2ccccc2)c2ccccc2)cc1` (stereo not given), which growth inhibition is on record?
A: 1% (inactive)

Q: Which growth inhibition does the source give for `COc1cc(/C=C/C(=O)c2ccc3ccccc3c2)cc(OC)c1OC` here?
A: 40% (inactive)

Q: With `C=CC(=C)OC` as the compound, how does the growth inhibition read?
A: 14% (inactive)

Q: For `O=C1OC(=O)c2ccc([N+](=O)[O-])c3cccc1c23`, which growth inhibition is on record?
A: 7% (inactive)

Q: With `CCCOC(=O)CSC#N` as the compound, how does the growth inhibition read?
A: 97% (active)

Q: For `CCCCN(CCCC)CCCCCCNc1cc(OC)cc2cccnc12`, which growth inhibition is on record?
A: 32% (inactive)

Q: With `CN1C(Cl)=NS(=O)(=O)c2ccccc21` as the compound, how does the growth inhibition read?
A: 22% (inactive)

Q: Which growth inhibition does the source give for `COc1cc(C(=O)CBr)c2ccc(Cl)cc2n1` here?
A: 97% (active)

Q: Which growth inhibition does the source give for `CCCCCCCCCCCCCCCC(=O)N(CCCN(CC)CC)C(C)CCCN(CC)CC` (stereo not given) here?
A: 98% (active)

Q: For `CC1(c2ccccc2)OC1C(=O)N(c1ccccc1)c1ccccc1` (stereo not given), which growth inhibition is on record?
A: 99% (active)

Q: With `CCCCCCCNC1CCCc2cc(OC)ccc21` (stereo not given) as the compound, how does the growth inhibition read?
A: 56% (inactive)

Q: Which growth inhibition does the source give for `Cc1ccc(S(=O)(=O)NCCSCCSCCNS(=O)(=O)c2ccc(C)cc2)cc1` here?
A: -7% (inactive)

Q: For `COc1ccc(C2C3CCCC(C(c4ccc(OC)cc4)N2C)C32NC(=O)NC2=O)cc1` (stereo not given), which growth inhibition is on record?
A: 98% (active)

Q: For `CC(C)OC1=C(Cl)C(=O)c2c(cccc2[N+](=O)[O-])C1=O`, which growth inhibition is on record?
A: 99% (active)

Q: For `COC(=O)c1nnn(-c2ccc(Cl)cc2Cl)c1C(=O)c1ccc(Cl)c(Cl)c1`, which growth inhibition is on record?
A: 99% (active)

Q: With `O=Cc1cc2c(s1)C(=O)c1sccc1C2=O` as the compound, how does the growth inhibition read?
A: 99% (active)
